Data: PubChem BioAssay AID1159580 (chemical genetic matrix, 2015)
Among all 5,500 compounds or so, about 2,000 (36%) were called active. Inconclusive results (about 18%) are left out. Cut-off read from the data, not from the text of the source: active = normalized growth mostly below about 0.91 (no sharp cut-off); inconclusive = no clear call, values can overlap the other calls; inactive = mostly above about 0.92. The list shows a part of the results.

Assay: chemical genetic growth profiling, strain panel (AID 1159580);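 note: tested at 20 µM; growth read once vehicle control cultures reached saturation at 30 °C; 1 = growth at the plate median or of vehicle wells; lower values mean less growth of the strain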
Settings: S. cerevisiae deletion strains, growth OD

Measured: normalized growth

CCCCCC(=O)Cc1cc(O)cc(O)c1C(=O)Oc1cc(CC(=O)CCCCC)c(C(=O)O)c(OC)c1
inactive: locus YAL030W, strain snc1, hits give low values 0.934 | locus YBL061C, strain skt5, hits give low values 0.925 | locus YBR231C, strain swc5, hits give low values 0.927 | locus YBR279W, strain paf1, hits give low values 0.943 | locus YCL011C, strain gbp2, hits give low values 0.933 | locus YCL016C, strain dcc1, hits give low values 0.943 | locus YCL069W, strain vba3, hits give low values 0.929 | locus YCR088W, strain abp1, hits give low values 0.934 | locus YDL005C, strain med2, hits give low values 0.954 | locus YDL040C, strain nat1, hits give low values 0.939 | locus YDR001C, strain nth1, hits give low values 0.936 | locus YDR069C, strain doa4, hits give low values 0.95 | locus YDR195W, strain ref2 0.863 | locus YDR297W, strain sur2, hits give low values 0.927 | locus YDR334W, strain swr1, hits give low values 0.917 | locus YEL003W, strain gim4, hits give low values 0.919 | locus YEL037C, strain rad23, hits give low values 0.941 | locus YEL061C, strain CIN8 (second series), hits give low values 0.946 | locus YER015W, strain faa2, hits give low values 0.947 | locus YER111C, strain swi4, hits give low values 0.941 | locus YFR010W, strain ubp6, hits give low values 0.933 | locus YGL227W, strain vid30, hits give low values 0.937 | locus YHR030C, strain SLT2, hits give low values 1.01 | locus YHR079C, strain IRE1, hits give low values 0.981 | locus YJL092W, strain hpr5, hits give low values 0.943 | locus YJL095W, strain BCK1, hits give low values 0.99 | locus YJL115W, strain asf1, hits give low values 0.922 | locus YJL154C, strain vps35, hits give low values 0.935 | locus YJR066W, strain TOR1, hits give low values 0.939 | locus YKL160W, strain elf1, hits give low values 0.916 | locus YKR026C, strain gcn3, hits give low values 0.933 | locus YLL001W, strain dnm1, hits give low values 0.941 | locus YLL026W, hits give low values 0.935 | locus YLR113W, strain HOG1, hits give low values 0.983 | locus YLR258W, strain gsy2, hits give low values 0.919 | locus YLR357W, strain rsc2, hits give low values 0.866 | locus YLR370C, strain arc18, hits give low values 0.925 | locus YLR384C, strain iki3, hits give low values 0.945 | locus YMR125W, strain sto1, hits give low values 0.909 | locus YMR231W, strain pep5, hits give low values 0.929 | locus YNL183C, strain NPR1, hits give low values 0.946 | locus YNL209W, strain ssb2, hits give low values 0.948 | locus YNL248C, strain rpa49, hits give low values 0.903 | locus YNL322C, strain KRE1 (second series), hits give low values 0.919 | locus YNR049C, strain mso1, hits give low values 0.95 | locus YOR080W, strain dia2, hits give low values 0.938 | locus YOR083W, strain WHI5, hits give low values 0.898 | locus YOR106W, strain vam3, hits give low values 0.897 | locus YOR231W, strain MKK1, hits give low values 0.994 | locus YOR290C, strain snf2, hits give low values 0.925 | locus YPL256C, strain CLN2, hits give low values 0.989
active: locus YAL021C, strain ccr4, hits give low values 0.892 | locus YAL026C, strain drs2, hits give low values 0.86 | locus YBR009C, strain hhf1, hits give low values 0.881 | locus YBR023C, strain chs3, hits give low values 0.907 | locus YBR171W, strain sec66, hits give low values 0.858 | locus YDR137W, strain rgp1, hits give low values 0.412 | locus YDR159W, strain sac3, hits give low values 0.771 | locus YDR335W, strain msn5, hits give low values 0.894 | locus YDR392W, strain spt3, hits give low values 0.404 | locus YER016W, strain bim1, hits give low values 0.913 | locus YER155C, strain BEM2 (second series), hits give low values 0.639 | locus YGL167C, strain pmr1, hits give low values 0.89 | locus YGL173C, strain kem1, hits give low values 0.851 | locus YGL240W, strain doc1, hits give low values 0.77 | locus YGL253W, strain hxk2, hits give low values 0.855 | locus YHR013C, strain ard1, hits give low values 1.18 [resistant] | locus YHR027C, strain rpn1, hits give low values 0.919 | locus YHR142W, strain chs7, hits give low values 0.818 | locus YJL095W, strain BCK1 (second series), hits give low values 0.694 | locus YJL129C, strain trk1, hits give low values 0.632 | locus YJL164C, strain tpk1, hits give low values 0.899 | locus YJL166W, strain qcr8, hits give low values 0.871 | locus YJL187C, strain SWE1, hits give low values 0.909 | locus YKR091W, strain srl3, hits give low values 0.922 | locus YLL041C, strain sdh2, hits give low values 0.927 | locus YLR027C, strain aat2, hits give low values 0.922 | locus YLR221C, strain rsa3, hits give low values 0.859 | locus YLR262C, strain YPT6 (second series), hits give low values 0.409 | locus YLR320W, strain mms22, hits give low values 0.826 | locus YLR342W, strain FKS1, hits give low values 0.901 | locus YML120C, strain ndi1, hits give low values 0.898 | locus YMR058W, strain fet3, hits give low values 0.883 | locus YMR129W, hits give low values 0.918 | locus YMR205C, strain PFK2, hits give low values 0.783 | locus YNL071W, strain lat1, hits give low values 0.888 | locus YOR001W, strain rrp6, hits give low values 0.882 | locus YOR070C, strain gyp1, hits give low values 0.918 | locus YOR265W, strain rbl2, hits give low values 0.925 | locus YOR270C, strain vph1, hits give low values 0.607 | locus YPL051W, strain arl3, hits give low values 0.853 | locus YPL078C, strain atp4, hits give low values 0.862 | locus YPL106C, strain sse1, hits give low values 0.812 | locus YPL240C, strain hsp82, hits give low values 0.912
